This passage reports growth results from PubChem BioAssay (NCI).

Test systems include SK-MEL-2 melanoma; EKVX NSCLC; SN12C renal; UO-31 renal; TK-10 renal; ACHN renal; A498 renal; CCRF-CEM leukemia; MOLT-4 leukemia; CAKI-1 renal.
Assay in all cases: NCI-60 one-dose screen, 48 h (100 = growth as untreated, 0 = no growth, -100 = all killed)
Common to all, as to details: 10 µM unless noted

This is part of a sample that, as a whole, favours compounds with a hit. Of some 83,000 tested, about 20% had one in any assay.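 Testing used 96-well plates and a 48-hour single-concentration exposure. Example: -40 means 40% of the starting cells died.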 Values without a mark were called inactive. The source made the active and inactive calls. How the source made its calls: active means growth percent below 10; inactive means the rest.

On to `C=C(C)[C@@H]1CC[C@]2(C(=O)N3CCN(C)CC3)CC[C@]3(C)[C@H](CC[C@@H]4[C@@]5(C)C/C(=C/c6ccncc6)[C@H](O)C(C)(C)[C@@H]5CC[C@]43C)[C@@H]12`, for which the growth is -60.1% [100 µM] (active) in the experiment on SK-MEL-2 melanoma; -1.55% [100 µM] (active) in the experiment with EKVX NSCLC; -44.2% [100 µM] (active) in the experiment with SN12C renal; -61.4% [100 µM] (active) in the experiment with UO-31 renal; 22% [100 µM] in the experiment on TK-10 renal; -0.441% [100 µM] (active) with ACHN renal. Besides, the growth was -28.9% [100 µM] (active) in the experiment on A498 renal, -5.24% [100 µM] (active) with CCRF-CEM leukemia and -24.4% [100 µM] (active) in the experiment on MOLT-4 leukemia.
As to `O=S(=O)(NCCCNc1nccc(-c2c(-c3cccc(F)c3)nc3occn23)n1)c1cccc2ccccc12`, the growth is 47.3% with SK-MEL-2 melanoma; 47.3% in the experiment with EKVX NSCLC; 43.3% in the experiment on SN12C renal; 17.6% in the experiment with UO-31 renal; 55.6% in the experiment with TK-10 renal; 29.5% in the experiment on ACHN renal. In addition, the growth in the experiment on A498 renal was 28.9%; in the experiment on MOLT-4 leukemia it was 5.16% (active).
Consider `CC1Cc2c(Cl)ncnc2N(C)c2ccc(Cl)cc21` (configuration not stated), for which the growth is -27.7% (active) in the experiment on SK-MEL-2 melanoma; 14.2% in the experiment with EKVX NSCLC; 2.41% (active) with SN12C renal; 19.6% in the experiment with UO-31 renal; 11.2% in the experiment on TK-10 renal; 11.8% with ACHN renal. Also, the growth was -34.9% (active) with A498 renal, 19.4% in the experiment with CCRF-CEM leukemia and 8.07% (active) in the experiment with MOLT-4 leukemia.
Consider `CC1=CCc2ccccc21`, for which the growth in the experiment with SK-MEL-2 melanoma is 140%; with EKVX NSCLC, 110%; in the experiment with SN12C renal, 88%; with UO-31 renal it was 70.8%; in the experiment on TK-10 renal it was 103%; with ACHN renal, 98.6%. Further, the growth is 89.9% in the experiment with A498 renal, 94.3% in the experiment with CCRF-CEM leukemia and 97% with MOLT-4 leukemia.
On to `Nc1ccc(NC(=O)c2ccccc2)c2c1C(=O)c1ccccc1C2=O`, for which the growth in the experiment on SK-MEL-2 melanoma was 108%; in the experiment on EKVX NSCLC, 76.3%; in the experiment with SN12C renal, 97.8%; in the experiment with UO-31 renal, 74.2%; in the experiment with TK-10 renal, 96.1%; in the experiment on ACHN renal, 92.6%. Besides, the growth was 96.7% in the experiment on CAKI-1 renal, 113% in the experiment with A498 renal and 106% in the experiment with MOLT-4 leukemia.
As to `CCN(CC)CCCOc1ccc2c(c1)O/C(=C\c1cccc(OC)c1)C2=O`, the growth was 118% in the experiment on SK-MEL-2 melanoma; 97.4% in the experiment with EKVX NSCLC; 87.1% in the experiment with SN12C renal; 73.8% in the experiment with UO-31 renal; 98.7% in the experiment on TK-10 renal; 99.8% with ACHN renal. Moreover, the growth in the experiment on A498 renal is 72.6%; in the experiment with CCRF-CEM leukemia, 102%; in the experiment with MOLT-4 leukemia, 97.7%.
For `Cc1ccc(-c2cn(C/C=C3\C=CN(S(=O)(=O)c4ccccc4)CC3)nn2)cc1`, the growth with SK-MEL-2 melanoma is 101%; in the experiment on EKVX NSCLC, 101%; with SN12C renal, 91.9%; in the experiment on UO-31 renal it was 72.6%; with TK-10 renal, 115%; in the experiment with ACHN renal it was 95.8%. Moreover, the growth in the experiment with CAKI-1 renal was 76.5%; in the experiment with A498 renal, 94.3%; in the experiment with MOLT-4 leukemia it was 106%.
For `COc1cc(NCc2ccccc2O)c2ncccc2c1`, the growth with SK-MEL-2 melanoma is 142%; with EKVX NSCLC, 82%; in the experiment on SN12C renal it was 106%; with UO-31 renal, 75.8%; with TK-10 renal, 150%; with CAKI-1 renal, 8.76% (active). Also, the growth in the experiment on A498 renal was 72%; with CCRF-CEM leukemia, 91.5%; with MOLT-4 leukemia it was 88.3%.
In the case of `CCN(CC)c1ccc2cc(C(Nc3ccc(Cl)cc3)c3nnnn3C(C)(C)C)c(=O)oc2c1` (configuration not stated), the growth is 89.5% in the experiment on SK-MEL-2 melanoma; 81.4% with EKVX NSCLC; 89.6% in the experiment with SN12C renal; 71.8% in the experiment on UO-31 renal; 85.7% with TK-10 renal; 81% with A498 renal. The values for the growth in the experiment with CCRF-CEM leukemia and in the experiment on MOLT-4 leukemia were 93.5% and 63.5%, respectively.
Regarding `COc1ccc(/C=C/C=C\C(=O)c2ccc(-n3ccnc3)cc2)cc1`, the growth with SK-MEL-2 melanoma was 108%; with EKVX NSCLC, 96.6%; in the experiment with SN12C renal it was 90.7%; in the experiment with UO-31 renal, 73.9%; in the experiment with TK-10 renal, 96.3%; with CAKI-1 renal, 90.9%. For the same compound, the growth is 73.3% with A498 renal, 80.2% in the experiment with CCRF-CEM leukemia and 75% in the experiment with MOLT-4 leukemia.
Take `CCOC(=O)COc1c(C)cc(SSc2cc(C)c(OCC(=O)OCC)c(C)c2)cc1C`: the growth was 100% with SK-MEL-2 melanoma; 107% in the experiment on EKVX NSCLC; 102% in the experiment with SN12C renal; 82.4% in the experiment with UO-31 renal; 87.5% with TK-10 renal; 106% in the experiment on CAKI-1 renal. Besides, the growth in the experiment on A498 renal is 99.8%; with MOLT-4 leukemia, 82.5%.
For `CC[C@]12C=CCN3CC[C@@]4(c5ccc(OC)cc5N(C)[C@H]4[C@@](O)(C(=O)OC)[C@@H]1OC(=O)CCC(=O)O[C@H]1CC[C@H]4[C@@H]5CCC6=CC(=O)CC[C@@H]6[C@H]5CC[C@]14C)[C@@H]32`, the growth is -79.8% [100 µM] (active) with SK-MEL-2 melanoma; 16.1% [100 µM] with EKVX NSCLC; 7.65% [100 µM] (active) with SN12C renal; -7.86% [100 µM] (active) with UO-31 renal; 12.4% [100 µM] in the experiment with TK-10 renal; 6.42% [100 µM] (active) in the experiment on CAKI-1 renal. Moreover, the growth in the experiment with A498 renal is -15.8% [100 µM] (active); in the experiment on CCRF-CEM leukemia, 5.61% [100 µM] (active); in the experiment on MOLT-4 leukemia, -6.15% [100 µM] (active).
Consider `Oc1cc(Nc2ccnc3cc(Cl)ccc23)c2ncccc2c1`, for which the growth in the experiment with SK-MEL-2 melanoma is 94.4%; in the experiment on EKVX NSCLC, 98.5%; with SN12C renal it was 79.3%; in the experiment with TK-10 renal, 109%; in the experiment with ACHN renal, 71.1%; in the experiment with CAKI-1 renal, 86.2%. In addition, the growth was 100% with A498 renal and 67.9% in the experiment with CCRF-CEM leukemia.
Take `COc1ccc2c(c1)C(C)Cc1c(ncnc1-n1cnc3ccccc31)N2C` (configuration not stated): the growth was 44% in the experiment on SK-MEL-2 melanoma; 40.4% in the experiment with EKVX NSCLC; 24.5% in the experiment with SN12C renal; 46.9% with UO-31 renal; 63.7% in the experiment with TK-10 renal; 27.6% in the experiment on CAKI-1 renal. The growth was -0.234% (active) in the experiment with A498 renal, 9.22% (active) in the experiment with CCRF-CEM leukemia and 17.8% in the experiment on MOLT-4 leukemia.
